Source: the supplement of paper PMC6555819

Tests used:
Assay in all cases: PBM binding z-score (relative to random genomic background probes); higher = stronger binding; sequences stand for … in GC…GCGATTGACAGCGTAGAATGAAGG
[1] = test system: PPARg:RXRa DBDmut IVT, anti-RXR (DBD mutation: RXRa K156A/R161A, NR concentration 270 nM, RXRa partner concentration 90 nM)
Method in brief: (§1)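 Probes were double-stranded and carried 34-nt variable regions with direct-repeat seeds, single-nucleotide variants, half-site ablations and random human genomic background sequences, printed on custom Agilent 4×180K protein-binding microarrays. Arrays were incubated 1 h with ligand-free nuclear receptor dimers in PBS pH 7.4, 2% milk, 0.02% Triton X-100, 1 mM DTT, 0.2 mg/mL BSA and 0.4 mg/ml salmon testes DNA. Antibodies against each partner (one per run) detected binding, and scanned fluorescence was regression-normalized. Binding z-scores use the random background probes as reference.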

[2] = test system: PPARg:RXRa IVT, anti-PPARg (NR concentration 270 nM, RXRa partner concentration 90 nM)
Method in brief: as §1

[3] = test system: PPARg DBDmut:RXRa IVT, anti-PPARg (DBD mutation: PPARg1 K132A/R137A, NR concentration 270 nM, RXRa partner concentration 90 nM)
Method in brief: as §1

[4] = test system: PPARg DBDmut IVT, anti-PPARg (DBD mutation: PPARg1 K132A/R137A, NR concentration 270 nM)
Method in brief: as §1

[5] = test system: PPARg homodimer (NR concentration 180 nM)
Method in brief: as §1

[6] = test system: PXR:RXRa (NR concentration 270 nM, RXRa partner concentration 90 nM)
Method in brief: as §1

[7] = test system: PXR homodimer (NR concentration 270 nM)
Method in brief: as §1

[8] = test system: RARa:RXR (NR concentration 270 nM, RXRa partner concentration 90 nM)
Method in brief: as §1

[9] = test system: RARa homodimer (NR concentration 270 nM)
Method in brief: as §1

[10] = test system: RARb:RXRa (NR concentration 270 nM, RXRa partner concentration 90 nM)
Method in brief: as §1

[11] = test system: RARb homodimer (NR concentration 270 nM)
Method in brief: as §1

[12] = test system: RARg:RXRa (NR concentration 270 nM, RXRa partner concentration 90 nM)
Method in brief: as §1

[13] = test system: RARg homodimer (NR concentration 270 nM)
Method in brief: as §1

[14] = test system: RXRa DBDmut IVT, anti-RXR (DBD mutation: RXRa K156A/R161A, NR concentration 90 nM)
Method in brief: as §1

[15] = test system: RXRa homodimer (NR concentration 180 nM)
Method in brief: as §1

[16] = test system: THRa:RXRa (NR concentration 90 nM, RXRa partner concentration 90 nM)
Method in brief: as §1

[17] = test system: THRa homodimer (NR concentration 90 nM)
Method in brief: as §1

[18] = test system: VDR homodimer (NR concentration 270 nM)
Method in brief: as §1

Sequence	PBM binding z-score [1]	PBM binding z-score [2]	PBM binding z-score [3]	PBM binding z-score [4]	PBM binding z-score [5]	PBM binding z-score [6]	PBM binding z-score [7]	PBM binding z-score [8]	PBM binding z-score [9]	PBM binding z-score [10]	PBM binding z-score [11]	PBM binding z-score [12]	PBM binding z-score [13]	PBM binding z-score [14]	PBM binding z-score [15]	PBM binding z-score [16]	PBM binding z-score [17]	PBM binding z-score [18]
CCGATTGGGGCAGAAAGGTTACCATACCATCCGG	0.436	1.14	-1.01	-0.679	0.221	1.24	-0.318	1.66	-0.348	1.88	2.03	1.61	1.25	-0.405	1.75	0.945	-0.567	-0.225
CATACTGGGCCAAAGGTCATTGATTCCAATGCTC	4.86	6.31	1.88	1.07	3.77	5.52	1.72	6.32	1.82	4.71	4.79	5.89	5.04	1.73	6.78	3.47	1.03	2.42
TCTCGGAGGACACGAAAGGTCAGAGCTCGACATC	1.62	1.53	0.174	-1.26	3.04	3.96	0.404	4.18	1.9	4.14	4.73	4.97	5.83	0.844	3.97	3.52	1.08	0.918
AGTCAAAGTCCAGGACGAGGTAACGTAAAGCACG	-0.362	-0.000589	0.282	0.0417	-0.362	-0.248	-0.347	-0.00617	-0.392	0.916	0.381	0.451	0.688	-0.0759	0.28	1.89	1.14	-0.089
GCTTGTAGATCAAAGTTAAGAAAGACTAAGCTAA	0.918	0.871	-0.419	0.433	-0.72	-0.462	-0.397	-0.522	-0.688	-0.479	-0.8	-0.501	-0.292	-0.0516	-0.495	-0.445	-1.4	-0.623
ACTATTTGGTCAGCTGAGGTCACACACAATTCGG	1.59	2.69	1.5	1.46	2.9	5.26	1.97	4.3	1.66	3.65	4.69	4.24	4.48	2.02	4.4	5.09	5.11	3.67
GCTAGCATGCCATTTGGGTCACTCAATGACGGGC	0.671	1.3	0.0302	-0.739	-0.305	0.247	-0.745	0.851	-0.41	1	1.77	0.756	0.805	-0.283	0.99	1.69	0.874	0.0275
CCTAGTTGGTCAAGGTCACACGCGCTATAGGTAC	2.5	3.82	0.145	0.325	2.68	4.09	2.6	4.13	1.78	4.39	4.39	4.76	4.72	2.18	4.7	4.17	4.19	3.41
TCACGGAGGACACGAAGGTCAGAGCTTTCCAGAG	1.52	0.826	-1.19	-0.604	1.45	1.98	1.22	2.3	0.266	3.44	3.7	3.41	3.86	0.991	1.91	2.73	0.917	1.42
ACTAGTTGGACAGCTGAGGTCACACACAATTCGG	0.874	1.88	0.609	0.717	1.73	4.67	1.34	4.57	1.08	3.33	4.06	3.66	3.43	1.09	3.85	4.57	4.93	2.99
CCTAGCAGGCCAAGGTCACTCAAGCATTTCGCTT	2.14	1.93	-1.42	-0.849	1.92	3.35	0.64	3.65	0.757	3.55	3.82	3.82	3.92	1.05	3.51	3.66	2.88	2.2
GCTTGTAGATCAACGTTAAGAAAGACTAAGCTAA	1.51	0.269	0.342	0.507	-0.243	-0.51	-0.226	-0.0818	-0.208	-0.508	-0.408	-0.256	-0.209	0.0501	-0.405	-0.214	-0.701	-0.764
TGATTGAGGTTATAAGATCAGGGAACGTTGCAAA	0.431	1.59	0.391	0.349	0.564	0.896	-0.0809	1.5	0.232	1.19	0.293	1.55	1.13	0.404	2.06	1.68	0.31	0.65
CGTCAAAGTTCAAAGTAACGTAACAGAAAGCAGC	0.465	1.58	1.23	1.35	3.3	4.68	3.73	3.43	1.73	4.9	3.42	5.52	5.99	4.98	4.88	1.72	-0.272	4.15
CCTAGTCGGTCAAGGTCACACACGCTATAGGTAC	4.58	5.27	0.742	0.895	3.81	4.4	1.97	4.9	2.62	4.51	4.9	5.15	5.64	2.13	4.64	4.26	4.28	3.91
TTAGCAAGGTGAAAGGTCGTTGATGCACGCCTTG	2.15	4.63	0.373	-0.113	1.42	3.85	0.158	5.72	-0.524	2.98	2.23	4.16	1.75	0.67	5.52	3.02	0.254	1.18
CTTTACGGGTCACTGACAGGTTATAGCATTTGGA	4.85	4.95	0.913	1.44	2.33	3.9	0.619	5.01	0.972	4.14	3.58	6.21	5.08	2.54	5.93	3.18	0.855	1.15
GCGACTGGGGCAAAGCAGGTTACCATAAGGTTGG	4.62	3.61	-0.534	-0.872	-0.306	0.415	-0.59	0.0364	-0.818	0.93	1.15	0.472	0.712	-0.374	0.33	2.84	0.0306	-0.59
TAGCATAGGTCATTGGGCCAGTATAGTACGCATC	1.83	3.4	0.78	0.329	1.56	2.87	-0.00464	3.16	0.152	3.97	3.23	4.88	4.65	1.58	4.77	2.29	-0.526	0.622
ATATGTAGATTACATCCGGGTCATTCAGGCTATG	1.44	2.32	1.43	1.61	1.18	2.53	1.22	2.88	0.587	1.38	2.23	1.66	1.21	1.02	2.2	3.14	2.27	2.43
CCTACTGGGCCACGCAAGGTCATTGATTCAGTGA	5.58	5.36	0.0336	0.776	2.02	4.51	1.84	3.48	0.546	2.81	3.66	3.09	2.61	0.396	2.62	4.54	2.64	2.93
AGAACGAGGGCACGCTGAGTCGATAGCAGAGTAG	4.27	3.81	0.34	0.0245	-0.314	0.266	-0.486	0.489	-0.608	2.42	1.02	1.92	2.12	1.87	1.29	1.72	-0.22	0.912
CCGACTGGGGCAAGGTTGCCATAACGCACAGCCA	2.66	2.53	-0.344	-1.02	0.0482	-0.535	-0.379	-0.46	-0.394	0.641	0.376	0.327	0.556	-0.586	0.107	0.0473	-0.389	-0.526
GCTTATAGGTAATACAAGGTGAAAGTCCGATTGT	3.24	2.78	1	1.03	0.685	0.829	0.193	1.93	1.06	0.613	1.05	0.63	0.649	0.59	0.772	4.28	1.16	0.227
AGTCAAAGTTCATCTAGGTAACGTATGATATGCT	0.872	3.88	1.48	1.76	2.9	5.12	7.63	3.93	1.68	4.95	3.98	5.57	6	4.68	4.58	3.23	0.203	5.23
GCGACGGGGGCAAAGCAGGTTACCATAAGGTTGG	2.39	4.59	4.08	8.05	1.37	3.8	1.1	2.78	0.26	2.88	2.24	3.47	3.11	2.62	2.73	4.56	1.23	2.8
GTTCGGAGGACAAGGTCAGAGCTTTGTCCGTAGA	-0.0952	0.927	-0.706	-1.19	1.25	1.67	-0.41	2.17	-0.913	3.13	2.99	2.91	3.51	0.7	1.91	3.06	1.52	0.65
TCAGACAGGTGAAGCTAACTCAGGTACGCAGTCG	2.31	0.713	0.0407	-0.303	0.616	0.0875	0.111	0.285	0.225	0.749	0.0204	0.241	0.351	0.962	0.617	0.525	-0.351	-0.124
AGAATGAGGTTCTTAAGATCAGGGAATTGCGGTC	0.324	0.283	0.378	-0.225	-0.0988	-0.118	-0.179	-0.0748	-0.832	0.0675	-0.377	-0.106	-0.186	0.301	-0.00148	0.365	0.000852	-0.0897
